The structures appear in SMILES notation. Values joined by “and” are separate entries in the source; they are usually repeats but may differ in a detail not shown here. Equal entries are not always repeated. A number with no mark means an inactive call.

Results on 31 compounds are retold here after the supplement of paper PMC12297408.

For the assay, the system named is Plasmodium falciparum NF54/iGP1_RE9H ulg8 stage V gametocytes. In words: gametocyte viability (luciferase signal relative to DMSO control) (% of DMSO control); higher = less gametocytocidal activity, active = 50 or less. The settings on record: concentration: 1 µM; exposure time: 72 h. In a few lines: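 Gametocyte viability is reported relative to the average of DMSO vehicle wells on the same plate. The assay used day-12 stage V NF54/iGP1_RE9Hulg8 gametocytes at ~2.5% gametocytemia and 3% hematocrit, in 0.5% Albumax II medium, added to 96-well plates of compounds spotted in nanolitre volumes for final 10 µM or 1 µM, one well each. After 72 h at 37 °C, 90 µl was mixed with 10 µl D-luciferin (30 mg/ml), and luminescence was recorded with an IVIS Lumina II.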
`N#C/C(=C\c1ccc(O)c(O)c1)C(=O)Nc1ccccc1`: the gametocyte viability was 99.6. In the case of `C[S+]([O-])c1ccc(-c2nc(-c3ccc(F)cc3)c(-c3ccncc3)[nH]2)cc1` (stereo unspecified) it was 97.2 and 103; in that of `Cc1nc(N)sc1-c1ccnc(Nc2ccc(N3CCOCC3)cc2)n1`, 107.

`C=CC(=O)N1CCC[C@@H](n2nc(-c3ccc(Oc4ccccc4)cc3)c3c(N)ncnc32)C1`: the gametocyte viability is 106. As to `CNC(=O)c1cc(Oc2ccc(NC(=O)Nc3cc(C(C)(C)C)nn3-c3ccc4ncccc4c3)c(F)c2)ccn1` [DCC-2036 (Rebastinib)], the gametocyte viability was 103. In the case of `CC(=O)Nc1nc(C)c(-c2ccc(Cl)c(S(=O)(=O)NCCO)c2)s1` it was 81.5; in that of `NC(N)=NCCNS(=O)(=O)c1cccc2cnccc12`, 107. The figure for `CC(C)n1nc(-c2cc3cc(O)ccc3[nH]2)c2c(N)ncnc21` is 105. Regarding `CO[C@H]1C[C@@H]2CC[C@@H](C)[C@@](O)(O2)C(=O)C(=O)N2CCCC[C@H]2C(=O)O[C@H]([C@H](C)C[C@@H]2CC[C@@H](O)[C@H](OC)C2)CC(=O)[C@H](C)/C=C(\C)[C@@H](O)[C@@H](OC)C(=O)[C@H](C)C[C@H](C)/C=C/C=C/C=C/1C` [Rapamycin (Sirolimus)], the gametocyte viability was 99.3. The figure for `COc1ccc(-c2cc3c(C)nc(N)nc3n([C@H]3CC[C@H](OCCO)CC3)c2=O)cn1` is 95.3; for `S=C(NCc1ccc2c(c1)OCO2)N1CCN(c2ncnc3c2oc2ccccc23)CC1` [Amuvatinib (MP-470)] it is 98.1. The figure for `Nc1ncnc2c1c(I)cn2[C@@H]1O[C@H](CO)[C@@H](O)[C@H]1O` [5-Iodotubericidin] is 103. The figure for `CNC(=O)c1cc(Oc2ccc(NC(=O)Nc3ccc(Cl)c(C(F)(F)F)c3)c(F)c2)ccn1` [Regorafenib (BAY 73-4506)] is 95.1; for `Cc1cc2ncc(-c3ccccc3)nc2cc1C` it is 91.2. Turning to `O=P(O)(O)C(O)c1ccc2ccccc2c1` (stereo unspecified) [Hydroxy-2-naphthalenylmethylphosphonic acid], the gametocyte viability is 95.7. Take `CC(C)(C)c1cc(NC(=O)Nc2ccc(-c3cn4c(n3)sc3cc(OCCN5CCOCC5)ccc34)cc2)no1` [Quizartinib (AC220)]: the gametocyte viability was 97.7.

Regarding `C=CC(=O)Nc1cccc(Oc2nc(Nc3ccc(N4CCN(C)CC4)cc3)ncc2Cl)c1`, the gametocyte viability is 103. Regarding `CO[C@H]1C[C@@H]2CC[C@@H](C)[C@@](O)(O2)C(=O)C(=O)N2CCCC[C@H]2C(=O)O[C@H]([C@H](C)C[C@@H]2CC[C@@H](OCCO)[C@H](OC)C2)CC(=O)[C@H](C)/C=C(\C)[C@@H](O)[C@@H](OC)C(=O)[C@H](C)C[C@H](C)/C=C/C=C/C=C/1C` [Everolimus (RAD001)], the gametocyte viability was 91.

Consider `O=C1Nc2ccc(I)cc2/C1=C/c1cc(Br)c(O)c(Br)c1`, for which the gametocyte viability is 92.1. As to `O=c1c(-c2ccc(O)cc2)coc2cc(O)ccc12` [Daidzein], the gametocyte viability was 116. In the case of `O=S(=O)(NCCNC/C=C/c1ccc(Br)cc1)c1cccc2cnccc12` it was 99; in that of `O=C(Nc1ccc(OC(F)(F)F)cc1)c1sccc1NCc1ccnc2ccccc12`, 96.9; in that of `N#C/C(=C\c1cc(Cl)cc(Cl)c1)c1cccnc1`, 98.1. In the case of `Nc1nc(Nc2ccc(S(N)(=O)=O)cc2)nn1C(=O)c1c(F)cccc1F` it was 101. In the case of `O=S(=O)(c1cccc2cnccc12)N1CCCNCC1` it was 101; in that of `NC1(Cc2ccc(Cl)cc2)CCN(c2ncnc3[nH]ccc23)CC1`, 114; in that of `COc1ccc(S(=O)(=O)N(C(C)=O)c2ccccc2/C=C/c2cc[n+]([O-])cc2)cc1`, 98. With `N#CC1(c2ccc(NC(=O)c3cccnc3NCc3ccncc3)cc2)CCCC1` [Apatinib (YN968D1)], the gametocyte viability is 96. In the case of `CO[C@@H](C(=O)N1Cc2[nH]nc(NC(=O)c3ccc(N4CCN(C)CC4)cc3)c2C1)c1ccccc1` it was 89.5. `CN([C@@H](Cc1ccc(OS(=O)(=O)c2cccc3cnccc23)cc1)C(=O)N1CCN(c2ccccc2)CC1)S(=O)(=O)c1cccc2cnccc12`: the gametocyte viability was 93.8.

In the case of `CC[C@H](CO)Nc1nc(NCc2ccccc2)c2ncn(C(C)C)c2n1` [Roscovitine], the gametocyte viability is 107.
